# Measured values as given in PubChem BioAssay (NCI).
# The panel holds about 83,000 compounds, 20% with a hit somewhere; the sample as a whole holds those more often.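 Testing used 96-well plates and a 48-hour single-concentration exposure. Example: -40 means 40% of the starting cells died.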 Values without a mark were called inactive. Activity calls are given as the source filed them.
# Tested on: A498 renal
# Assay: NCI-60 one-dose screen, 48 h (100 = growth as untreated, 0 = no growth, -100 = all killed)
# Settings: 10 µM unless noted
# Protocol: Growth inhibition of the A498 human tumor cell line is measured as a screen for anti-cancer activity. Cells are grown in 96 well plates and exposed to the test compound for 48 hours. Compounds are tested at a single concentration, which is 10^-5 M for most compounds. The reported endpoint is percent growth (GI% or GIPRCNT), where numbers from 0 - 100% represent growth inhibition, and numbers from -100% - 0 represent cell death. For example, a value of 40 represents 60% growth inhibition. A value of 0 means no net growth occurred over the course of the experiment. A value of -40 indicates 40% of cells at the beginning of the experiment died by the end of the experiment. A value of -100 means all cells are dead at the end of the experiment.
# NCI-60 Human Tumor Cell Lines Screen was performed using the standard one-dose NCI protocol, which is described in more detail at https://dtp.cancer.gov/discovery_development/nci-60/default.htm.
# Compounds with GIPRCNT values below 10 were considered active. Activity score was based on GIPRCNT using the following formula: […]
# Score is 0 for GIPRCNT values of 100 or above, 50 for GIPRCNT values of 0, and 100 for GIPRCNT values of -100.
row,Compound,growth
1,COc1nc(N)nc(-n2c(-c3ccc(C)cc3)nc3ccccc32)c1NCc1ccc(C)cc1,80.7%
2,Fc1ccc2nc3c(cc2c1)CSc1nnc(-c2ccc[nH]c2=S)n1N3,92.1%
3,N/C(=N\N=C\c1cc2ccccc2[nH]1)N/N=C/c1cc2ccccc2[nH]1,95.6%
4,COc1cccc2c1C(=O)c1c(O)c3c(c(O)c1C2=O)C[C@@](O)(C(=O)CO)C[C@@H]3O[C@H]1C[C@H](N)[C@@H](O)[C@H](C)O1,-67.3% (active)
5,CN1CCN(CCCNc2nccc(-c3c(-c4ccc(F)c(O)c4)nc4sccn34)n2)S1(=O)=O,134%
6,CC[C@@]12C=CCN3CC[C@]4(c5cc(NC(=O)COc6cc(OCC(=O)Nc7cc8c(cc7OC)N(C)[C@H]7[C@@](O)(C(=O)OC)[C@H](OC(C)=O)[C@]9(CC)C=CCN%10CC[C@]87[C@@H]%109)cc7oc(-c8ccccc8)cc(=O)c67)c(OC)cc5N(C)[C@@H]4[C@](O)(C(=O)OC)[C@H]1OC(C)=O)[C@H]32,58.6%
7,COc1ccc(NC(=O)c2sc3nc(C)c(C(=O)c4ccc(OC)cc4)cc3c2N)cc1,-3.91% (active)
8,CC(C)CCSc1nc(NNC(N)=O)c(C#N)c(-c2ccccc2)n1,105%
9,COc1ccc(/C=N/NC(=O)c2cccc3cc[nH]c23)cc1O,74.5%
10,CC(=O)N1N=C(c2cccc(Nc3ccncc3)c2)CC1c1ccc2c(c1)OCO2 (stereo not given),70.7%
11,O=C(CN1CCOCC1)Nc1ccc2ncnc(Nc3ccc(Oc4cccc(F)c4)c(Cl)c3)c2c1,63.2%
12,COc1ccc(-c2ncc(-c3ccccc3)[nH]2)cc1OC,89.2%
13,COc1ccccc1/C=C1\COc2ccc(-c3ccccc3)cc2C1=O,42.8%
14,Nc1ccccc1NC(=O)c1ccc(CN2CCC/C(=C\c3cccc(Cl)c3)C2=O)cc1,-11% (active)
15,Cc1cccc(Oc2ccc(Nc3ncnc4ccc(NC(=O)CN(C)C)cc34)cc2Cl)c1,58.7%
16,COc1cc(Nc2cc(O)c3c(=O)cc(-c4ccccc4)oc3c2)cc(OC)c1,-4.73% (active)
17,CN(C)CCCn1c2c(c3ccc(-c4ccn[nH]4)cc3c1=O)C(=O)c1ccccc1-2,52.4%
18,COc1cc2nc(Cc3ccc(C)cc3)[nH]c(=O)c2cc1OC,90.6%
19,CC1(C)CCCN1CCCN1c2ccccc2Sc2ccc(Cl)cc21,61.7%
20,CC(=O)N1N=C(c2cccc(Nc3ccncc3)c2)CC1c1ccccc1 (stereo not given),70%

row,Compound,growth
1,Cc1cc(C)c(C=O)c(C)c1,102%
2,CCNC(=O)c1[nH]cc(-c2ccc(OC)cc2)c1-c1cc(OC)cc(OC)c1,91.1%
3,CN1C(=O)N(C)C2NC(N/N=C/c3ccccc3)=NC21 (stereo not given),95.4%
4,O=C(O)CCCCCCCCCCCCCCC(=O)O,76.9%
5,Cc1ccc(C2CC(c3cccc(Nc4ccncc4)c3)=NN2c2cc(Cl)cc(Cl)c2)cc1 (stereo not given),77.6%
6,COc1cc(NCCN(CC(C)C)C2CCCC2)c2ncccc2c1,75%
7,CN1C2CCC1CN(c1cnc(C(=O)Nc3cc(F)cc4cccnc34)cn1)C2,74.9%
8,O=C1Nc2c(ccc(Cl)c2Cl)/C1=C/c1ccc(F)cc1,92.5%
9,O=S(=O)(c1ccccc1)N1CCCc2ccccc21,77.1%
10,COc1ccc2c(/C=C3/C(=O)NC(=S)NC3C)cc(=O)oc2c1 (stereo not given),91.5%
11,Clc1ccc(N2N=C(c3cccc(Nc4ccncc4)c3)CC2c2ccc3c(c2)OCO3)cc1 (stereo not given),69.7%
12,Cc1cccc(Oc2ccc(Nc3ncnc4ccc(NC(=O)CNCCO)cc34)cc2Cl)c1,49.7%
13,Clc1ccc(C2CC(c3cccc(Nc4ccncc4)c3)=NN2c2cc(Cl)cc(Cl)c2)cc1 (stereo not given),85.6%
14,COc1cc(C2CC(c3cccc(Nc4ccncc4)c3)=NN2c2ccc(Cl)cc2)cc(OC)c1OC (stereo not given),64.1%
15,COc1ccc(-c2nc(SCCC(C)C)nc(N/N=C(/C)c3ccc(C)cc3)c2C#N)cc1,99.4%
16,COc1cc(C2CC(c3cccc(Nc4ccncc4)c3)=NN2C(C)=O)cc(OC)c1OC (stereo not given),94.1%
17,COc1ccc(Cn2nc(-c3ccccc3)c3c2CCc2cnoc2-3)cc1,58.7%
18,O=C1Nc2c(ccc(Cl)c2Cl)/C1=C/c1ccccn1,110%
19,COc1ccc(Cl)cc1NC(=O)c1c(NC(=O)C(F)(F)C(F)(F)F)sc2c1CCCCC2,-45.1% (active)
20,COc1cc(C2CC(c3cccc(Nc4ccncc4)c3)=NN2c2cc(Cl)cc(Cl)c2)cc(OC)c1OC (stereo not given),84%
